Measured values: PubChem BioAssay
Several values for one entry are separate records, joined by “and”; a condition that tells them apart may be missing. Equal entries are not always repeated. Activity calls are given as the source filed them.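 How the source made its calls, unless noted: active means inhibition at or above 50% relative to wild type and mutant plate controls; inactive means inhibition below 50%.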

Columns and labels:
[1] = endothelial E-selectin expression blockers – imaging, HUVEC, immunofluorescence, MLSMR starter and 10KST1 sets, primary screen (AID 487;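 active means visually confirmed hit in the image check and inhibition above 20%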;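 on inhibition: signal is fraction of cell area covered by stained E-selectin grains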;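 on nuclei count: 100% = median nuclei count of all wells on the same plate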); details: HUVEC TNFalpha-induced E-selectin immunofluorescence imaging, at 2 µM; inhibition: stronger effect = higher value; nuclei count: measured here: cell number, toxicity
[2] = Primary imaging screen for DUSP6 inhibitors that restore phospho-Erk in transfected HeLa cells, chemical complementation (AID 609;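 active means compounds giving at least 50% inhibition in the cell-based MKP-3 phosphatase rescue imaging test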;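 on inhibition: phospho-Erk level distribution per well compared with pooled transfected vehicle control wells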); details: HeLa MKP-3 transfected, phospho-Erk imaging KS statistic, at 10 µM, cells stimulated with TPA for 15 min
[3] = target: Dual specificity protein phosphatase 6 (Homo sapiens) (UniProt Q16828); assay: as above; details: HeLa MKP-3 transfected, phospho-Erk imaging KS statistic; at 10 µM; stronger effect = higher value; cells stimulated with TPA for 15 min
[4] = target: Voltage-gated potassium channel subunit beta-2 (Rattus norvegicus) (UniProt P62483); assay: inhibitors of rat Kvbeta2 reductase activity – biochemical, NADPH fluorescence, primary screen (AID 622;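 active means fluorescence slope higher than the sample average by over 3 SD, cut at about -0.22 in these data, passing the limit was not always enough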;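 further: slope of raw intensity against log time taken from 70 to 1610 s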); details: recombinant KvBeta, 4-cyanobenzaldehyde reduction, at 10 µM, stronger effect = higher value
[5] = target: Voltage-gated potassium channel subunit beta-2 (Rattus norvegicus) (UniProt P62483); assay: enhancers of rat Kvbeta2 NADPH turnover – biochemical, NADPH fluorescence, primary screen (AID 623;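 active means NADPH fluorescence slope more negative than the mean of all samples by about 3 SD, 99.7% confidence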;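 further: fluorescence intensity change per second fitted from 20 to 320 s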); details: Recombinant KvBeta, NADPH fluorescence decrease slope, 10 min; at 10 µM; stronger effect = lower value
[6] = target: Alpha-2C adrenergic receptor (Homo sapiens) (UniProt P18825); assay: compounds altering alpha2C-coupled GIRK flux – cell-based, HEK293 alpha2C/GIRK1/2, thallium flux, primary screen (AID 624;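 active means fluorescence slope after compound addition differing from the mean of all screened samples at 99.7% confidence, in either direction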;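 further: slope of fluorescence ratio to pre-addition baseline per second over 15 to 24 s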); details: thallium flux BTC fluorescence, at 10 µM, actives lie on both sides
[7] = inhibitors of larval lipid processing in zebrafish, primary screen, whole organism, PED6 fluorescence, gall bladder and intestine (AID 686;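 active means a full or partial loss of lipid-probe fluorescence in the fish gall bladder, intestine or both, judged by eye; inactive means no fluorescence loss, or compound toxic to the fish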;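 further: larvae 5 to 7 days old with five fish per well; signal comes from phospholipase A2 cleavage of quenched PED6 carried via bile; overnight exposure to compound and PED6 before scoring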); details: Zebrafish larvae PED6 lipid processing, fluorescence scoring; screened at 20 µM (by protocol)
[8] = loss of swimming-algae plug formation – whole organism, Chlamydomonas reinhardtii, WT vs cilia-less mutant, absorbance, 96-well, primary screen (AID 463189); details: Chlamydomonas reinhardtii gravitaxis, OD600 absorbance, 2 days; at 10 µM; stronger effect = higher value;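 further: 0% = wild type cc124 cells in DMSO and 100% = ciliumless bld1 mutant cells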
[9] = blockers of RIG-like receptor reporter activation – cell-based, Sendai virus stimulus, luciferase, 10K MLSCN set, TLR/RLR signaling modifier project, primary screen (AID 602276;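 active means inhibition at or above 50% at 10 µM; inactive means inhibition below 50%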;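 further: firefly luciferase from ISG56 promoter only with Renilla not read in this screen; 0% = Sendai virus plus DMSO and 100% = medium plus DMSO without virus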); details: HEK293 RL24 IRF3 luciferase reporter, at 10 µM, stronger effect = higher value
[10] = TLR3 IRF3 reporter activation blockers – cell-based, poly I:C stimulus, luciferase, 10K MLSCN set, primary screen (AID 602277;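 active means inhibition of the reporter signal at or above 50%; inactive means inhibition below 50%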); details: HEK293-TLR3 RL24 IRF3 luciferase reporter, at 10 µM, stronger effect = higher value
[11] = target: Muscarinic acetylcholine receptor M4 (Homo sapiens) (UniProt P08173); assay: M4-linked GIRK flux change, two-sided – cell-based, HEK293 M4/GIRK, thallium flux, BTC-AM, M4 allosteric agonist project, primary screen (AID 625;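 active means fluorescence slope after compound addition differing from the mean of all tested samples at 99.7% confidence, mostly higher but some lower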;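 further: thallium influx through GIRK channels coupled to M4 in HEK293 cells with BTC-AM dye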); details: at 10 µM, actives lie on both sides
[12] = reduction of polyQ htt aggregates in cells – imaging, exon1htt(103Q)mCFP cells, high-content imaging, primary screen (AID 483;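 active means visual image review flags a hit and inhibition of aggregation exceeds 20%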;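 further: compound exposure lasted 3 days before fixation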;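 on nuclei count: percent of the per-plate median nuclei count of sample wells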); details: exon1htt(103Q)mCFP cell line, aggregate imaging, at 2 µM; inhibition of aggregation: stronger effect = higher value; nuclei count: measured here: cell count, toxicity
[13] = measured here: cell density z-score
[14] = measured here: nuclear c-Myc green intensity z-score
[15] = measured here: nuclear pErk red intensity z-score, stronger effect = higher value

Sequence of Muscarinic acetylcholine receptor M4 (Homo sapiens) (P08173 whole entry, looked up): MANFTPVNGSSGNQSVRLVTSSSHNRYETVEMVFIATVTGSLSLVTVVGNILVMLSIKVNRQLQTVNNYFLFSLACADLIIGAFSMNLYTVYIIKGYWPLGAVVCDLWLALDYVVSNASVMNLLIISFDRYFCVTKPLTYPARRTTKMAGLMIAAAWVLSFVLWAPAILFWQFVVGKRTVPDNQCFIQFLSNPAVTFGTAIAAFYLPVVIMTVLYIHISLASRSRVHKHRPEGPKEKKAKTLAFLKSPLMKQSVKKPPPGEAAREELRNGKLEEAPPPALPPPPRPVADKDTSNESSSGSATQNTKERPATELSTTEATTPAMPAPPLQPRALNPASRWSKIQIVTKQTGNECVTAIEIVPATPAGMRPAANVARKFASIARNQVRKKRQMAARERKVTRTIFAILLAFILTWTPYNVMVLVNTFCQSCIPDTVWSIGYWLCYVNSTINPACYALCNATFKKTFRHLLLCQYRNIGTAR
Sequence of Dual specificity protein phosphatase 6 (Homo sapiens) (Q16828 whole entry, looked up): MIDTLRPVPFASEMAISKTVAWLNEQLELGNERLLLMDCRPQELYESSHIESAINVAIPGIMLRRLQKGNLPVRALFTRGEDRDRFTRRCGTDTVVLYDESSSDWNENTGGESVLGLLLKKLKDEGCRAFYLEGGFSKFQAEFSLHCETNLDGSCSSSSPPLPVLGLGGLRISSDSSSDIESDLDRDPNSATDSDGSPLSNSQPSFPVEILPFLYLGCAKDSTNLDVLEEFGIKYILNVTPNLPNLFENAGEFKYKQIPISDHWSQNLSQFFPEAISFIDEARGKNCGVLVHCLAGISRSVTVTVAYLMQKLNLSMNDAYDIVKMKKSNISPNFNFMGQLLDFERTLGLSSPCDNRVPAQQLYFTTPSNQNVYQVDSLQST
Sequence of Voltage-gated potassium channel subunit beta-2 (Rattus norvegicus) (P62483 whole entry, looked up): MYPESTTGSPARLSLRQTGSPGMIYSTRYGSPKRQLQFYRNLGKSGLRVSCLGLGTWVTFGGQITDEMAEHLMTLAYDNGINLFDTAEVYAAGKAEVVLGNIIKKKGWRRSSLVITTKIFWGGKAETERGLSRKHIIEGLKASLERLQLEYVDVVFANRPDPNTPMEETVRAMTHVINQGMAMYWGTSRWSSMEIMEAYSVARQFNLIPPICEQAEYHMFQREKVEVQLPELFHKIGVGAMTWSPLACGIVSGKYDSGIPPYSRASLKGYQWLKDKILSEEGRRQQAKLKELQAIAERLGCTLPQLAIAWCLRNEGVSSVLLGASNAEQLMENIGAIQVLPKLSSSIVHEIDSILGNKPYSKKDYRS
Sequence of Alpha-2C adrenergic receptor (Homo sapiens) (P18825 whole entry, looked up): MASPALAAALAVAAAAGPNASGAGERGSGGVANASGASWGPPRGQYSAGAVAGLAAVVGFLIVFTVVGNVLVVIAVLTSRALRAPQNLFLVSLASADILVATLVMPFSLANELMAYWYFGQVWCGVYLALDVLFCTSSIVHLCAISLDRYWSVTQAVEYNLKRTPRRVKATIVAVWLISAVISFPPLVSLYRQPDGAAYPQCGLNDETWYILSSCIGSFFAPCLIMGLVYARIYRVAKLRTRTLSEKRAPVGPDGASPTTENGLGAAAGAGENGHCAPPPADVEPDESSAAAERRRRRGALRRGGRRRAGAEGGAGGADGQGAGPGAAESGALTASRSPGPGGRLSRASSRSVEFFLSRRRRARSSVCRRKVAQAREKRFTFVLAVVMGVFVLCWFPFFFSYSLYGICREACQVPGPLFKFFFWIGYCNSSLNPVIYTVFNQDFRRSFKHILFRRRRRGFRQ

Row | SMILES | inhibition [1] | nuclei count [1] | z-score [2, 13] | z-score [2, 14] | z-score [2, 15] | inhibition [3] | fluorescence slope [4] | NADPH fluorescence slope [5] | slope [6] | outcome [7] | inhibition [8] | inhibition [9] | inhibition [10] | fluorescence slope [11] | inhibition of aggregation [12] | nuclei count [12]
1 | Nc1nc2c(ncn2COCCO)c(=O)[nH]1 | -45.2% (inactive) | 98.5% | -1.3 | 0.247 | -1.02 | 3.45% (inactive) | -0.446 (inactive) | -8.2e-06 (inactive) | 0.00457 (inactive) | inactive | -9.79% (inactive) and -10% (inactive) | -1.97% (inactive) | 26.2% (inactive) | – | – | –
2 | O=C(O)c1ccc(COCC(F)(F)C(F)F)o1 | -92.5% (inactive) | 150% | -0.0306 | -1.01 | 0.623 | 5.26% (inactive) | -0.428 (inactive) | -0.000116 (inactive) | 0.00477 (inactive) | inactive | 25% (inactive) | – | – | – | – | –
3 | CC1(C)CC(=O)C(C2=NC(C)(C)Cc3ccccc32)=C(O)C1 | -46.3% (inactive) | 99.8% | -0.0371 | 0.246 | -0.668 | 15.1% (inactive) | -0.435 (inactive) | 3.9e-06 (inactive) | – | inactive | -9.43% (inactive) | – | – | 0.00539 (inactive) | – | –
4 | CCCCOc1ccccc1P(=O)(O)CP(=O)(c1ccccc1)c1ccccc1 | -205% (inactive) | 192% | -0.204 | -0.49 | 0.473 | -5.89% (inactive) | -0.436 (inactive) | -3e-05 (inactive) | – | inactive | 2.4% (inactive) | – | – | 0.00473 (inactive) | – | –
5 | CN1CCN(C2=Nc3cc(Cl)ccc3Nc3ccccc32)CC1 | -176% (inactive) | 132% | -0.235 | 0.0948 | 0.322 | -0.493% (inactive) | -0.457 (inactive) | -6.9e-05 (inactive) | – | inactive | -2.62% (inactive) and 13.2% (inactive) | 2.76% (inactive) | 60.3% (active) | 0.00391 (inactive) | – | –
6 | CC[C@]1(O)C[C@@H]2CN(CCc3c([nH]c4ccccc34)[C@@](C(=O)OC)(c3cc4c(cc3OC)N(C)[C@H]3[C@@](O)(C(=O)OC)[C@H](OC(C)=O)[C@]5(CC)C=CCN6CC[C@]43[C@@H]65)C2)C1 | -205% (inactive) | 78% | -0.32 | -0.704 | 1.1 | -12.3% (inactive) | -0.495 (inactive) | -2.5e-05 (inactive) | 0.00463 (inactive) | inactive | -7.31% (inactive) | 23.8% (inactive) | 90.5% (active) | – | – | –
7 | COc1cccc(N2CCN(c3ncnc4c3[nH]c3ccccc34)CC2C)c1 (stereo unspecified) | 72.8% (inactive) | 102% | -0.905 | -0.691 | 2.95 | -7.93% (inactive) | -0.41 (inactive) | -8e-06 (inactive) | – | inactive | 57% (active) | – | – | 0.00483 (inactive) | – | –
8 | O=C(CCCN1CCC(O)(c2ccc(Cl)cc2)CC1)c1ccc(F)cc1 | -112% (inactive) | 130% | 1.12 | -0.669 | -0.889 | 10.2% (inactive) | -0.485 (inactive) | -4.2e-05 (inactive) | – | – | -2.31% (inactive) and 3.84% (inactive) | -13% (inactive) | -5.69% (inactive) | 0.00387 (inactive) | – | –
9 | COc1ccc(CSc2nnc(C)n2N)cc1Br | -82.3% (inactive) | 182% | 1.41 | -2.02 | 0.078 | 13.2% (inactive) | -0.395 (inactive) | -5.4e-05 (inactive) | – | inactive | 5.58% (inactive) | – | – | 0.00742 (inactive) | – | –
10 | CC1(C)S[C@@H]2[C@H](NC(=O)[C@H](N)c3ccccc3)C(=O)N2[C@H]1C(=O)O | -51.2% (inactive) | 131% | -0.832 | -1.51 | 1.6 | -8.38% (inactive) | -0.459 (inactive) | 1.8e-05 (inactive) | 0.0053 (inactive) | inactive | -0.692% (inactive) | 7.78% (inactive) | 28.7% (inactive) | – | – | –
11 | COc1ccc(-c2coc3cc(O)cc(O)c3c2=O)cc1 | – | – | -0.996 | 0.921 | 0.72 | 10.2% (inactive) | -0.544 (inactive) | -4.1e-06 (inactive) | 0.00576 (inactive) | inactive | -12.4% (inactive) | -90.2% (inactive) | -200% (inactive) | – | 9.1% (inactive) | 116%
12 | CC(=O)O[C@@]12CO[C@@H]1C[C@H](O)[C@@]1(C)C(=O)[C@H](O)C3=C(C)[C@@H](OC(=O)[C@H](O)[C@@H](NC(=O)OC(C)(C)C)c4ccccc4)C[C@](O)([C@@H](OC(=O)c4ccccc4)[C@H]21)C3(C)C | – | – | -1.36 | 0.683 | 1.58 | -9.66% (inactive) | -0.48 (inactive) | -5.5e-05 (inactive) | 0.00555 (inactive) | inactive | 22.5% (inactive) | 37.7% (inactive) | 38.9% (inactive) | – | -77% (inactive) | 4.4%
13 | CC(C)c1nc2sc3c(c2c(=O)o1)CCCC3 | -11.8% (inactive) | 143% | -0.957 | 1.42 | 1.08 | 13.2% (inactive) | -0.376 (inactive) | -6.4e-05 (inactive) | – | inactive | 22.9% (inactive) | – | – | 0.00562 (inactive) | – | –
